# Rows were chosen to be rich in hits. Some 9.4% of all compounds tested hit in one or more screens of this group.
# ELG1 DNA repair = inhibitors of ELG1-dependent DNA repair in HEK293T cells. HEK293T ELG1-luciferase reporter, luminescence, 16 h; DNA damage induced by 5-fluorouridine. Potency, µM (titrated, usually from 46.1 µM), for the others: at the top dose activity change, negative = inhibition, usual class: inhibitors. hit rate 2.3% among 330,000. AID 504467; also: % is scaled to controls: 0 for no effect and ±100 for the full control effect; nearly all actives have a fitted effect of over 55% in size
#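 Luminescence from the luciferase reporter, measured 30 min after ONE-Glo reagent at room temperature, was the read-out. Beforehand, 2,000 cells per well were exposed for 16 hr at 37 °C to 5-fluorouridine together with compound or vehicle.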
# ELG1 genotoxic = inducers of genotoxicity in HEK293T ELG1-luciferase cells. hit rate 1.3% among 330,000. HEK293T ELG1-luciferase reporter, luminescence, 16 h. Potency, µM (highest dose often 46 µM), for the others: at the top dose activity change, positive = activation, actives largely listed as activators. AID 504466; also: % of control where 0% means no effect; nearly all actives have a fitted effect of over 60% in size
#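 16 hr compound incubation (37 °C, 5% CO2) of HEK293T cells carrying luciferase-tagged ELG1; luciferase then measured by ONE-Glo luminescence after 30 min at RT.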
# NPC1 prom act = activates the NPC1 promoter; Potency, µM (series often up to 9.22 µM), without a hit: at the highest dose activation, actives largely listed as activators; Huh7 NPC1 promoter luciferase reporter, 24 h; hit rate 2.4% among 320,000; also: % of control where 0% means no effect; nearly all actives have a fitted effect of over 60% in size
#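 Luciferase expression driven by the NPC1 promoter was measured in stably transfected Huh7 cells after a 24 h compound incubation, using a luciferase reagent and a luminescence read.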
# FLuc counter = inhibits or activates purified firefly luciferase, miR-21 counter-screen; Potency, µM (series often up to 57.5 µM), for inactives: top-dose activity change, negative = inhibition, actives largely listed as inhibitors; purified FLuc, Km substrates, luminescence inhibition; P08659; hit rate 6.9% among 360,000;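 also: plate controls were vehicle for no effect and reference inhibitor for full effect; nearly all actives have a fitted effect of over 55% in size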
# Target sequence (P08659 whole entry, looked up): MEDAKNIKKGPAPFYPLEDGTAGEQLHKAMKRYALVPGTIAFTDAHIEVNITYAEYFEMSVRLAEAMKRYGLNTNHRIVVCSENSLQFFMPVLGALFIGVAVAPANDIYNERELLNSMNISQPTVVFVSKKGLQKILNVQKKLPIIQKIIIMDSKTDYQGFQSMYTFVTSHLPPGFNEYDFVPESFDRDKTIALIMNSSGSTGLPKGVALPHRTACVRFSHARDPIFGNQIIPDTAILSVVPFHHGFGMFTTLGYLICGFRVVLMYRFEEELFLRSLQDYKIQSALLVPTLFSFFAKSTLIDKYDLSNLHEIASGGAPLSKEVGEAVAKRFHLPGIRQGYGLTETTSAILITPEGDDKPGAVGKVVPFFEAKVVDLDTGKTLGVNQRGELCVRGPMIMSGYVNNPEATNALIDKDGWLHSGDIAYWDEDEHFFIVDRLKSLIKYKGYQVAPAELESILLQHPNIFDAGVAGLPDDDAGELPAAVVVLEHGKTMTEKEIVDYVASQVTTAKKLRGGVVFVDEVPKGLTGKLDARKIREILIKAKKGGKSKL
#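 Purified P. pyralis luciferase (10nM final) with 10uM D-luciferin and 10uM ATP (Km levels) in 50mM Tris acetate pH 7.5, 10mM Mg acetate, 0.01% Tween-20, 0.05% BSA; qHTS 6-point titration, ~60 µM downward; luminescence read.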
# Rab9 promoter act = activators of Rab9 promoter | Potency, µM (doses to about 9.22 µM), inactives show at the top dose activation, negative = inhibition, hits mostly activators | hit rate 2.8% among 320,000 | Huh7 Rab9 promoter-luciferase reporter, luminescence, 24 h; also: % of control where 0% means no effect; nearly all actives have a fitted effect of over 60% in size
#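 Rab9 promoter-driven luciferase in stably transfected Huh7 cells; 1500 cells/well rested 2 h, exposed to compound in DMSO for 24 h at 37 °C, 5% CO2. Luminescence read 10 min after adding luciferase reagent at ambient temperature.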
# SMN2 splice enh = increases expression of the SMN2 splice variant; HEK293 SMN2-luciferase splicing reporter, luminescence, 30-36 h; Potency, µM (doses to about 46.1 µM), without a hit: at the top dose activity change, positive = activation, most hits filed as activators; hit rate 2.8% among 210,000; also: % of control where 0% means no effect; nearly all actives have a fitted effect of over 55% in size
#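 qHTS luciferase splicing reporter: luminescence rises when SMN2 exon 7 is included in transfected HEK293 cells. Compound exposure lasted 30-36 h at 37C, with 4.5 mM final sodium butyrate as control, followed by a ONE-Glo read.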
# Numbers without * were called inactive; ? = inconclusive; . = no result given; [ ] = dose if it differs, or a comment. Calls follow the shape of the dose curve; as a rule, active = well fitted curve in the direction sought with a large enough effect; inconclusive = small, poorly fitted or top-dose-only effect, or another doubt; inactive = no such curve, though single readings can be large; an effect the other way counts as inactive or inconclusive. Potency is read from the fitted curve at half-maximal effect.
SMILES,ELG1 DNA repair,ELG1 genotoxic,NPC1 prom act,FLuc counter,Rab9 promoter act,SMN2 splice enh
O=C(Nc1ccc2c(c1)OCCO2)c1cccc(C(=O)Nc2ccc3c(c2)OCCO3)c1,27.2%,13.8%,3.98µM*,6.75µM*,16.5%[1.84 µM],.
Cc1nn(-c2ccccc2)c2c1C(c1ccc(F)cc1F)C(C#N)=C(N)O2 (configuration not stated),0.6%,-2.6%,0.8%,-1.8%,-0.7%,19.6%
Cc1ccc(S(=O)(=O)Nc2ccc(-c3ccc(N4CCCCCC4)nn3)cc2)c(C)c1,.,.,.,-19.1%,.,.
COc1ccc(-c2csc(NC(=O)c3ccccc3OC)c2C(=O)O)cc1OC,-2.9%,-3.0%,-10.1%,3.1%,-5.7%,.
CC1CCc2c(sc(NC(=O)c3cc(-c4ccc(F)cc4)on3)c2C(N)=O)C1 (configuration not stated),.,.,.,-0.7%,.,0.6%
CCOc1ccc2c(c1)nc(SCC(=O)c1cccs1)n2C,?,?,?,12µM*,25.0%,23.0%
COc1cc(NC(=O)c2oc3ccccc3c2C)ccc1NC(=O)c1ccco1,-22.5%,-5.5%,24.8%,5.36µM*,?,.
C=CCn1c(SCc2c(C)noc2C)nc2sc3c(c2c1=O)CCCCC3,?,19.3%,-10.5%,0.2%,-12.0%,.
O=[N+]([O-])c1ccc(/C=N/NC(=S)Nc2ccc(Cl)cc2Cl)s1,8.2µM*,3.2%,-2.0%,-4.0%,-6.5%,.
COc1cc(CO)ccc1OCc1ccc(Cl)nc1,?,16.4µM*,2.51µM*,12µM*,3.16µM*,.
CCCN1CCN(C(=S)Nc2ccc(SC(F)F)cc2)CC1,-9.7%,0.6%,-1.7%,13.5µM*,5.9%,-19.4%
COc1cccc(NC(=O)c2ccccc2-c2nc(-c3ccccc3)no2)c1,-26.7%,5.7%,-0.2%,?,-1.2%,-13.5%
CC(C)(C)c1ccc(C(=O)NC(=S)N2CCOCC2)cc1,?,8.2µM*,2.24µM*,9.53µM*,2.24µM*,.
Cc1nc(NC(=O)CCc2ccccc2)sc1C,?,?,27.2%,16.9µM*,25.5%,.
CC(Oc1ccc2cc(-c3ccccc3)c(=O)oc2c1)C(=O)NCC1CCC(C(=O)O)CC1 (configuration not stated),?,4.8%,1.4%,21.3µM*,-3.9%,.
COc1ccc(S(=O)(=O)N2CCCCC2)cc1NC(=O)C1COc2ccccc2O1 (configuration not stated),18.3µM*,-8.2%,-5.4%,-3.4%,-4.2%,.
O=C(c1ccco1)N1CCN(c2ccc(N3CCCCC3)nn2)CC1,?,?,?,23.9µM*,3.16µM*,.
CCc1ccc(C(=O)COC(=O)CNC(=O)CNS(=O)(=O)c2ccccc2)cc1,22.4%,1.0%,1.0%,19µM*,3.4%,.
O=C(NCC(c1cccs1)S(=O)(=O)c1cccs1)c1ccc(C(F)(F)F)cc1 (configuration not stated),.,.,.,-8.9%,.,.
O=C(/C=C/c1cn(-c2ccccc2)nc1-c1ccc2c(c1)OCCO2)NCCO,?,-12.0%,-8.6%,-3.3%,1.0%,18.7%
Cc1ccc2oc(C(=O)N3CCCCCC3)c(C)c2c1,?,18.3µM*,2.24µM*,15.1µM*,.,.
Cc1ccc(C(=O)COC(=O)C(CC(C)C)NC(=O)C2CCC(C)CC2)cc1 (configuration not stated),.,.,.,-11.3%,.,-10.3%
CCOC(=O)C1(Cc2ccccc2)CCN(Cc2ccc(COC)o2)CC1,-5.6%,-9.0%,-3.9%,0.4%,-0.8%,.
NC(=O)c1ccccc1NC(=O)Nc1ccc(F)c(Cl)c1,5.0%,5.2%,-2.3%,9.53µM*,0.1%,17.5%
CCc1ccc(NC(=O)[C@H](C)NC(=O)C2CCN(C(=O)[C@@H](NC(=O)OC(C)(C)C)C(C)C)CC2)cc1,?,6.9%,18.4%,21.3µM*,14.6%,.
SMILES,ELG1 DNA repair,ELG1 genotoxic,NPC1 prom act,FLuc counter,Rab9 promoter act,SMN2 splice enh
COc1cccc(NC(=O)Nc2ccccc2Br)c1,?,7.1%,24.0%,12µM*,?,.
COc1cccc(/C=c2\sc3nc(-c4cccs4)nn3c2=O)c1OC,1.0%,1.8%,0.0%,8.49µM*,-3.0%,17.2%
COc1ccc(CNC(=O)C2CCN(S(=O)(=O)Cc3ccccc3)CC2)cc1,.,.,.,-5.0%,.,.
CC1=CN2C(=N)/C(=C/c3ccc(C)o3)C(=O)N=C2S1,?,?,1.58µM*,1.2µM*,0.794µM*,2.82µM*
COc1ccc2cc(-c3ccccc3)c(=O)oc2c1,?,2.59µM*,1.26µM*,2.39µM*,0.708µM*,.
COc1cc(NC(=O)CNC(=O)Cn2c(C)cc3ccccc3c2=O)cc(OC)c1OC,-9.9%,-9.3%,-1.9%,0.2%,-0.5%,.
Cc1cc(C(=O)NC2CCCN(Cc3ccc(Cl)cc3)C2)no1 (configuration not stated),-17.0%,-10.0%,-3.6%,0.1%,0.0%,.
CCNc1c(NC(=O)c2ccccc2OCC)c(=O)oc2ccccc12,.,.,.,-7.4%,.,-2.7%
Nc1nn(-c2ccccc2)c(N)c1N=Nc1cccc(F)c1,?,6.51µM*,?,4.26µM*,?,.
CCOC(=O)c1ccc(NC(=O)c2cc3c(s2)CCC3)cc1,1.1%,6.2%,24.7%,?,15.6%,.
O=C(Nc1ccc2c(c1)OCCO2)C(=S)NCc1ccccc1,?,10.4%,16.8%,6.01µM*,24.8%,?
CCCCCc1ccc(-c2cn(Cc3ccc(C)cc3)nn2)cc1,2.6%,-6.2%,?,?,3.55µM*,.
CCOC(=O)N1CCN(C(=O)CSCC(=O)Nc2nc(-c3ccc(OC)cc3)cs2)CC1,0.0%,-0.4%,27.6%,?,28.4%,?
CCSc1ccc(/C(N)=N/OC(=O)c2cccs2)cn1,?,13µM*,?,6.01µM*,?,.
O=C1CS/C(=C/C(=O)c2cccc(Cl)c2)N1,16.9%,13.6%,5.0%,?,1.3%,9.6%
COc1ccc(-c2nc(C(=O)O)cs2)cc1OC,?,7.2%,11.9%,?,14.7%,-9.8%
Cc1ccc(C(=O)COC(=O)CCC(=O)NC2CCCCC2)cc1C,11.3%,-2.7%,0.5%,9.53µM*,1.7%,0.3%
N/C(=N\OC(=O)CC1CCCCC1)c1ccc(Br)cc1,17.5%,27.8%,1.8%,?,-0.1%,.
CC1CC[C@]2(CO)CC[C@]3(C)C(=CCC4[C@@]5(C)CCC(O)C(C)(C)C5CC[C@@]43C)C2C1C (some centres not stated),.,.,.,.,.,6.6%
CCOc1ccccc1NC(=O)c1nnn(-c2ccc3c(c2)OCCO3)c1N,?,-1.7%,-4.2%,16.9µM*,?,.
Cc1ccc(NC(=O)C2CCCN2S(=O)(=O)c2ccc3nc(-c4ccccc4)[nH]c3c2)cc1F (configuration not stated),.,.,.,-13.5%,.,.
O=C(COC(=O)/C=C/c1ccc(OC(F)F)cc1)Nc1cccc(S(=O)(=O)N2CCCC2)c1,1.8%,9.1%,0.3%,19µM*,-6.7%,.
